High-throughput results (PubChem)
Compounds with a hit are over-represented: about 1.8% of the library has one in this group of screens.
SDO1 yeast rescue – sdo1-depleted yeast growth rescue; S. cerevisiae sdo1-depleted JHY4D growth rescue, OD600 30 h; hits give high values; pdr5 snq2 efflux-pump mutant strain; z-score at 10 µM; 0.21% of 140,000 active; AID 817;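 active means z-score above 3 at both the 24 hr and the 30 hr optical density reads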;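 further: z-score against mean and SD of all compound wells on the same plate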
Phagocytosis inh – macrophage phagocytosis inhibition; J774A.1 macrophage IgG-bead phagocytosis, imaging; inhibition, % at 5 µM; 0.07% of 110,000 active;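 active means inhibition above the mean of the plate negative controls plus 5 SD, cut at about 13% in these data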;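 further: phagocytic index as fraction of beads internalized from green versus red external bead signal; plate controls were DMSO negative control for no effect and cytochalasin-D positive control for full effect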
Measles CPE – protection of cells from measles virus. protection (pct of control), % at 4 µM. 1.5% of 140,000 active. Measles virus-infected cells, CPE protection, absorbance; in the data active means protection mostly above about 24%, no sharp cut-off; inactive means mostly below about 26%
* = called active by the depositor; [ ] = another dose, or the depositor's remark.

`CN(C)S(=O)(=O)c1cccc(NC(=O)COC(=O)c2ccc(Br)o2)c1` gave SDO1 yeast rescue -0.81 and Measles CPE 21.
For Nc1nc(Nc2ccc(Cl)cc2)n[nH]1 the results were SDO1 yeast rescue 0.37, Phagocytosis inh 1 and Measles CPE 39*.
For O=C(Nc1nc2ccccc2n1CCOc1ccccc1)c1ccco1 the results were SDO1 yeast rescue -1.3 and Measles CPE 3.
Cc1c2cc(O)c(=O)cc-2oc2cc(O)c(O)cc12 was read as SDO1 yeast rescue 0.57, Phagocytosis inh 0 and Measles CPE 11.
Screening Cc1ccc(Nc2nc(CSc3nnc(-c4ccc(F)cc4)n3C)cs2)cc1 returned SDO1 yeast rescue -1.3, Phagocytosis inh 1 and Measles CPE 15.
Screening Cc1ccc(-c2nc3ccccc3n3c(C)nnc23)cc1 returned SDO1 yeast rescue -0.15, Phagocytosis inh -1 and Measles CPE 3.
Cc1cccc(-n2nnc(C(=O)NCc3ccccn3)c2N)c1 was read as SDO1 yeast rescue 0.33, Phagocytosis inh 0 and Measles CPE 15.
For CC1(C)CN=C(N(Cc2ccccc2)C(=O)Nc2ccccc2)S1 the results were SDO1 yeast rescue -0.57, Phagocytosis inh 2 and Measles CPE 6.
Cc1occc1C(=O)NC1CCCc2ccccc21 (configuration not stated) was read as SDO1 yeast rescue -0.89, Phagocytosis inh 0 and Measles CPE 13.
`Cc1sc(N/N=C/c2cccnc2)nc1-c1ccccc1` gave SDO1 yeast rescue -1.7, Phagocytosis inh 6 and Measles CPE 83*.
For N#C/C(=C\c1cn(Cc2ccccc2F)c2ccccc12)C(=O)NCc1ccco1 the results were SDO1 yeast rescue -0.97, Phagocytosis inh -6 and Measles CPE 41.
`COC(=O)c1ccccc1NC(=O)/C=N/O` gave SDO1 yeast rescue -0.73 and Measles CPE 44*.
CCC(=O)Nc1nc(-c2ccccc2)ns1 was read as SDO1 yeast rescue 0.58 and Measles CPE 4.
`COc1ccc2nc(C)cc(N3CC(C)OC(C)C3)c2c1` (configuration not stated) gave SDO1 yeast rescue 0.67, Phagocytosis inh 1 and Measles CPE 27*.
O=C(c1ccc(-n2c(SCc3cc(F)ccc3F)nc3ccccc3c2=O)cc1)N1CCOCC1 was read as SDO1 yeast rescue 0.05, Phagocytosis inh 0 and Measles CPE 8.
`Cc1cccn2cc(-c3ccc(S(=O)(=O)N4CCOCC4)cc3)nc12` gave SDO1 yeast rescue -0.42 and Measles CPE 4.
CS(=O)(=O)N(Cc1ccccc1)c1ccc(C(=O)NCc2cccnc2)cc1 was read as SDO1 yeast rescue 0.7, Phagocytosis inh -2 and Measles CPE 23.
Cc1cccc(N(CC(=O)NCCC2=CCCCC2)S(C)(=O)=O)c1C was read as SDO1 yeast rescue -1.3, Phagocytosis inh 0 and Measles CPE 3.
COc1ccc(NC(=O)N[C@@H](CCSC)C(=O)O)cc1Cl was read as SDO1 yeast rescue 0.87, Phagocytosis inh 0 and Measles CPE 28.
Screening CC(NC(=O)c1csc2ccccc12)C1CCCO1 (configuration not stated) returned SDO1 yeast rescue 0.48, Phagocytosis inh 1 and Measles CPE 16.
For CCc1nnc(NC(=O)c2nc3nc(C)cc(C)n3n2)s1 the results were SDO1 yeast rescue 0.38, Phagocytosis inh 5 and Measles CPE 7.
Screening COc1ccc(NC(=O)C(c2cc3c(cc2[N+](=O)[O-])OCO3)N(C)Cc2ccccc2)cc1 (configuration not stated) returned SDO1 yeast rescue -0.96, Phagocytosis inh -3 and Measles CPE 3.
Screening COC(=O)[C@@H](NC(=O)Nc1ccc(S(N)(=O)=O)cc1)C(C)C returned SDO1 yeast rescue 1.5, Phagocytosis inh 1 and Measles CPE 31*.
For COc1ccc(C(=O)/C=C/c2ccc(N3CCCCC3)c([N+](=O)[O-])c2)c(OC)c1 the results were SDO1 yeast rescue 0.1, Phagocytosis inh -9 and Measles CPE 50*.
Cc1ccc2nsnc2c1S(=O)(=O)NCc1cccnc1 was read as SDO1 yeast rescue 0.64, Phagocytosis inh 1 and Measles CPE 39*.
Screening CCCc1[nH]nc2c1C(c1cc(OC)cc(OC)c1)C(C#N)=C(N)O2 (configuration not stated) returned SDO1 yeast rescue -0.05, Phagocytosis inh 1 and Measles CPE 83*.
`COc1ccc(S(=O)(=O)N2CCCC(C(=O)NC3CCCCC3)C2)cc1` (configuration not stated) gave SDO1 yeast rescue -0.49, Phagocytosis inh -1 and Measles CPE 6.
For COC(=O)[C@@H](NC(=O)Nc1ccc(OC(F)(F)F)cc1)C(C)C the results were SDO1 yeast rescue -0.45, Phagocytosis inh 0 and Measles CPE 7.
CCc1ccc(NC2=NC(C(=O)NC3CCCCC3)CC(=O)N2)cc1 (configuration not stated) was read as SDO1 yeast rescue 1.1, Phagocytosis inh 1 and Measles CPE 56*.
`Cc1nc(SCC(=O)CC(=O)OC(C)C)c(C#N)c(C)c1C` gave SDO1 yeast rescue -1.4 and Measles CPE 6.
Screening COc1ccc(/C=C/C(=O)NCCCc2ccccc2)cc1OC returned SDO1 yeast rescue 0.23, Phagocytosis inh -3 and Measles CPE 4.
Screening Cn1c(Cn2c(=O)sc3ccccc32)nnc1SCC(=O)Nc1ccc2c(c1)OCO2 returned SDO1 yeast rescue -0.54 and Measles CPE 9.
For CCc1cccc2c(SC(C)C(=O)NCC3CCCO3)nc(-c3ccccc3)nc12 (configuration not stated) the results were SDO1 yeast rescue -0.55, Phagocytosis inh 0 and Measles CPE 22.
COc1ccc(NC(=O)C(c2cc3c(cc2[N+](=O)[O-])OCO3)N2CCN(C=O)CC2)cc1 (configuration not stated) was read as SDO1 yeast rescue -0.32, Phagocytosis inh -3 and Measles CPE 23*.
Cc1cc(NC(=O)CSc2ccc3nnc(-c4cccnc4)n3n2)no1 was read as SDO1 yeast rescue -0.66, Phagocytosis inh 0 and Measles CPE 44*.
`O=C(CSc1nc(-c2ccco2)cc(C(F)(F)F)n1)N1CCN(c2ccc(Cl)cc2)CC1` gave SDO1 yeast rescue -0.94 and Measles CPE 70*.
For O=c1cc(C(F)(F)F)nc(-c2ccccc2)[nH]1 the results were SDO1 yeast rescue 0.64, Phagocytosis inh 1 and Measles CPE 5.
CCOc1c2ccc(C(=O)NCc3ccc(C)cc3)cc2nn1CC was read as SDO1 yeast rescue -0.01 and Measles CPE 6.
Screening COc1ccc(NC(=O)c2ccc(COCC(F)(F)C(F)F)cc2)cc1OC returned SDO1 yeast rescue 0.29, Phagocytosis inh -4 and Measles CPE 13.
Cc1ccc(S(=O)(=O)/N=C(\CCl)N2CCOCC2)cc1 was read as SDO1 yeast rescue -0.53, Phagocytosis inh -2 and Measles CPE 5.
For Cc1cc(C)n(-c2nc3ccccc3nc2Nc2ccc3c(c2)OCO3)n1 the results were SDO1 yeast rescue -0.93 and Measles CPE 42*.
Screening CC(=O)Nc1cccc(NC(=O)Nc2ccc(C(C)=O)cc2)c1 returned SDO1 yeast rescue 0.48, Phagocytosis inh 1 and Measles CPE 44*.
Screening CCC(C)(C)n1nnnc1CN(Cc1cccs1)Cc1cc2cc(OC)ccc2[nH]c1=O returned SDO1 yeast rescue 0.26, Phagocytosis inh 0 and Measles CPE 37*.
